Values joined by “and” are separate entries in the source; they are usually repeats but may differ in a detail not shown here. Equal values may be shown once. Compounds without any hit were thinned out: in the full panel of roughly 83,000, 20% have a hit.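 The test compound was applied at a single concentration to cells in 96-well plates for 48 hours, and percent growth was recorded.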 Active and inactive are the calls of the source. How the source made its calls: active means growth percent below 10; inactive means the rest.
What follows are compounds tested on HL-60(TB) leukemia (assay: NCI-60 one-dose screen, 48 h (100 = growth as untreated, 0 = no growth, -100 = all killed)). Settings: 10 µM unless noted.
With C=C(C)[C@@H]1CC[C@]2(CO)CC[C@]3(C)[C@H](CC[C@@H]4[C@@]5(C)CC[C@H](NCO)C(C)(C)[C@@H]5CC[C@]43C)[C@@H]12 the growth was -52% (active). With O=C(O)CNC(=O)C1(N2C(=O)c3ccccc3C2=O)CCCC1 the growth was 90.6% (inactive). In the case of Cc1cccc([N+](=O)[O-])c1Cl, the growth is reported as 115% (inactive). With Cc1ccc(S(=O)(=O)Nc2ccc(-c3cc(-c4cccc(F)c4)c(C#N)c(N)n3)cc2)cc1 the growth was -14.9% (active). O=c1oc2ccc(-c3ccc(F)cc3F)cc2c(=O)n1-c1ccc(Cl)c(C(F)(F)F)c1 was tested, and the growth was 1.69% (active). For COc1cc2c(cc1OCCCOc1ccc(-c3cc4ccccc4c4ccccc34)cc1)N=C[C@@H]1CCCN1C2=O, the growth was -11.8% (active). With COc1ccc2oc3c(C)c4c(c(C)c3c2c1)C(=O)N(Cc1ccccc1)C4=O the growth was 96.2% (inactive). In the case of O=C(/C=C/c1ccco1)c1ccc(Nc2nc(Nc3ccc(F)cc3)nc(Nc3ccc(Cl)cc3)n2)cc1, the growth is reported as -93.7% (active). With OCc1cccnc1 the growth was 117% (inactive). In the case of CCC(C)CC(C)C(=O)c1c(O)ccn(OC)c1=O (configuration not stated), the growth is reported as 94.6% (inactive). With OCCN1CCN(CCO)CC1 the growth was 108% (inactive) and 102% (inactive) and 96.2% (inactive). With N#CCCN1CCN(CCC#N)C1=S the growth was 129% (inactive). COc1cc2nc(N3CCC[C@@H](NC4=CC(=O)c5ccccc5C4=O)C3)nc(N)c2cc1OC was tested, and the growth was -60.3% (active). COc1ccc2nc(NC(=O)CSc3nnc4n3S(=O)(=O)c3ccccc3N4c3ccccc3)sc2c1 was tested, and the growth was -83.2% (active). With COc1ccc(-c2nc(SCCC(C)C)nc(Nc3ccc(F)c(Cl)c3)c2C#N)cc1 the growth was 107% (inactive). In the case of Nc1ccc(S(=O)(=O)O)c2ccc(N=Nc3ccc(N=Nc4ccc(S(=O)(=O)O)cc4)c4ccccc34)c(O)c12, the growth is reported as 70.5% (inactive). COc1ccc2c(c1)sc1nc(-c3ccccc3)c(-c3ccc(O)c(OC)c3)n12 was tested, and the growth was 44.2% (inactive). For N#Cc1ncc(-c2cc(F)c(F)c(F)c2)c(NC2CCCCCC2)n1, the growth was 108% (inactive). For O=C(Nc1ccc(Cl)c(Cl)c1)Nc1ccc(Cl)c(Cl)c1, the growth was -56.8% (active) and 13% (inactive). CCOC(=O)c1ccc2c(c1)nc(-c1ccc(Cl)cc1)n2-c1cc(C(C)(C)C)[nH]n1 was tested, and the growth was -14.7% (active). In the case of COc1cc(CNC(=O)CCCC/C=C/C(C)C)ccc1OCc1nnc(Nc2ccc([N+](=O)[O-])cc2)o1, the growth is reported as 101% (inactive). For COc1ccc(/C=C(/C(=O)N2CCN(c3ccccc3)CC2)c2cc(OC)c(OC)c(OC)c2)cc1N, the growth was -37.5% (active). For O=[N+]([O-])c1ccc(N/N=C/c2c(O)ccc3ccccc23)nc1, the growth was 9.55% (active). With Cc1c(-c2nc3ccc(F)cc3c(=O)[nH]2)c2ccccc2n1C the growth was 4.98% (active). With Cc1c(C(=O)NCCN2CCOCC2)cn2ncnc(Oc3ccc(NC(=O)Nc4ccc(Cl)c(C(F)(F)F)c4)cc3)c12 the growth was -0.946% (active). With O=C(O)c1cc(=O)[nH]c(=O)[nH]1 the growth was 109% (inactive) and 106% (inactive). With N#Cc1c(-c2ccc(C(F)(F)F)cc2)cc(N2CC(O)C2)n2c1nc1ccccc12 the growth was 118% (inactive).

— PubChem BioAssay (NCI)
